Assay [1] is described as follows: qHTS drug screen for cell cycle checkpoint inhibitors in PARPi-resistant BRCA-mutant ovarian cancer cell lines. (AID 1963452). Also: potency is read from the fitted curve at half-maximal effect. The conditions noted are these: PEO1/OlaR viability, CellTiter-Glo luminescence, 96 h; for Z-AUC: stronger effect = lower value. In short, it runs like this: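 PEO1, PEO4 and PEO1/OlaR ovarian cancer cells, 600 per well, exposed 96 h at 37C to a dilution series. Viability read by CellTiter-Glo luminescence, normalized to DMSO and empty wells; activity summarized as Z-AUC.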
(Quantitative high-throughput screening tests each substance at several concentrations.)

A short description of assay [2]: qHTS for identification of novel therapeutic agents for treatment of microphthalmiaassociated transcription factor (MiT) renal cell carcinoma (RCC) (AID 1963991). The conditions noted are these: CellTiter-Glo, 48 h, stronger effect = lower value. The procedure, abridged:
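Viability of three TFE3-fusion renal carcinoma lines measured by CellTiter-Glo after 48 h treatment with each of 1912 compounds at 11 concentrations. Responses scaled between DMSO (100%) and empty wells (0%) before curve fitting.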

Setting [3] is: measured here: PEO1 parental Z-AUC.
[4] abbreviates: TFE3-RCC UOK109 viability, measured here: UOK109 Z-AUC.
Setting [5] is: TFE3-RCC viability, measured here: UOK124 Z-AUC.
Where [6] appears, read: TFE3-RCC viability, measured here: UOK145 Z-AUC.

Results filed as inconclusive are left out. Activity calls are given as the source filed them. Calls follow the shape of the full dose curve.

Regarding `CC(C)C(C)C=CC(C)C1CCC2C3=CC=C4CC(O)CCC4(C)C3CCC21C` (stereo unspecified), the Z-AUC in assay [1] is 1.48 (inactive); in assay [1] (setting [3]), 1.13; in assay [1] (measured here: PEO4 Z-AUC), 1.32. The z-score amounted to 0.762 in assay [2] (setting [4]), 0.655 in assay [2] (setting [5]) and 1.94 in assay [2] (setting [6]).

Consider `O=C1C(Cl)=C(NCCN2CCOCC2)C(=O)c2ncccc21`, for which the Z-AUC in assay [1] is -1.13 (inactive); in assay [1] (setting [3]) it was -1.16; in assay [1] (measured here: PEO4 Z-AUC) it was -1.1.

Turning to `O=c1cc(-c2cccc3c2Sc2ccccc2S3)oc(N2CCOCC2)c1`, the Z-AUC was 1.05 (inactive) in assay [1], 1.03 in assay [1] (setting [3]) and 0.875 in assay [1] (measured here: PEO4 Z-AUC).

Regarding `O=C(NCc1ccccc1)c1csc(Nc2ccncn2)n1`, the figures for the Z-AUC in assay [1], in assay [1] (setting [3]) and in assay [1] (measured here: PEO4 Z-AUC) were -0.615 (inactive), 0.117 and 0.922, respectively.

`CNC1CCC(N(Cc2cccc(-c3ccncc3)c2)C(=O)c2sc3c(F)ccc(F)c3c2Cl)CC1` (stereo unspecified): the Z-AUC in assay [1] is -0.961 (inactive); in assay [1] (setting [3]), -0.582; in assay [1] (measured here: PEO4 Z-AUC) it was -1.33.

Turning to `CC(C)OC(=O)C(C)(C)Oc1ccc(C(=O)c2ccc(Cl)cc2)cc1`, the Z-AUC in assay [1] is -0.547 (inactive); in assay [1] (setting [3]), -0.458; in assay [1] (measured here: PEO4 Z-AUC), 0.0191.

As to `CC1CCC(C(=O)N(c2cc(C#CC(C)(C)C)sc2C(=O)O)C2CCC(O)CC2)CC1` (stereo unspecified), the results for the Z-AUC in assay [1], in assay [1] (setting [3]) and in assay [1] (measured here: PEO4 Z-AUC) were 0.0164 (inactive), -0.415 and -0.158, respectively.

`N[C@@]1(C(=O)O)CS(=O)(=O)[C@H]2[C@H](C(=O)O)[C@H]21`: the Z-AUC in assay [1] was -0.18 (inactive); in assay [1] (setting [3]) it was 0.223; in assay [1] (measured here: PEO4 Z-AUC), 0.235.

With `Oc1ccc(C2CCN(c3ccnc4ccccc34)CC2)cc1O`, the Z-AUC in assay [1] was 0.817 (inactive); in assay [1] (setting [3]), -0.32; in assay [1] (measured here: PEO4 Z-AUC), 0.401.

Consider `CCCCCCCCCCCC1=C(O)C(=O)C=C(O)C1=O`, for which the Z-AUC is 1.62 (inactive) in assay [1], 1.09 in assay [1] (setting [3]) and 1.19 in assay [1] (measured here: PEO4 Z-AUC).

Consider `COc1cccc([C@@H](C)NCCCc2ccccc2Cl)c1`, for which the Z-AUC is 0.861 (inactive) in assay [1], 1.12 in assay [1] (setting [3]) and 0.597 in assay [1] (measured here: PEO4 Z-AUC).

Regarding `O=c1c(O)c(-c2ccc(O)cc2)oc2cc(O)cc(O)c12`, the Z-AUC was 0.889 (inactive) in assay [1], 1.15 in assay [1] (setting [3]) and 1.73 in assay [1] (measured here: PEO4 Z-AUC).

In the case of `Cc1ccc(Nc2cc(-c3cccc(N4C(=O)c5ccccc5C4=O)c3)ncn2)cc1NS(C)(=O)=O`, the Z-AUC is -0.648 (inactive) in assay [1], -0.644 in assay [1] (setting [3]) and -0.365 in assay [1] (measured here: PEO4 Z-AUC).

On to `CC(C)C(=O)Nc1ncc(-c2cc(C(F)F)nn2-c2c(Cl)cccc2Cl)s1`, for which the Z-AUC in assay [1] is -0.482 (inactive); in assay [1] (setting [3]) it was 0.209; in assay [1] (measured here: PEO4 Z-AUC), 0.42.

Turning to `O=c1cc(N2CCOCC2)oc2c(-c3cccc4c3sc3ccccc34)cccc12`, the Z-AUC in assay [1] was 0.27 (inactive); in assay [1] (setting [3]) it was 0.135; in assay [1] (measured here: PEO4 Z-AUC) it was 0.0636.

For the compound `CC(C)n1nc(-c2ccc3oc(N)nc3c2)c2c(N)ncnc21`, the Potency in assay [1] was 871 nM (active). In addition, the Z-AUC in assay [1] (setting [3]) is -1.21; in assay [1] (measured here: PEO4 Z-AUC) it was -1.54.

Regarding `COc1cc(N2CCC(N3CCN(C)CC3)CC2)ccc1Nc1ncnc(Nc2ccccc2S(=O)(=O)C(C)C)n1`, the Z-AUC is 0.282 (inactive) in assay [1], 0.069 in assay [1] (setting [3]) and 0.238 in assay [1] (measured here: PEO4 Z-AUC).

`O=C(O)c1ccc(-c2c[nH]c3ncc(-c4ccccc4)cc23)cc1C1CCCC1`: the Z-AUC in assay [1] is 0.296 (inactive); in assay [1] (setting [3]), -0.104; in assay [1] (measured here: PEO4 Z-AUC) it was 0.0769. For the same compound, the z-score amounted to 1.28 in assay [2] (setting [4]), 0.56 in assay [2] (setting [5]) and 0.0409 in assay [2] (setting [6]).

Take `COc1ccc2c(Oc3ccc(NC(=O)c4c(C)n(CC(C)(C)O)n(-c5ccccc5)c4=O)nc3)ccnc2c1`: the Z-AUC in assay [1] is 0.509 (inactive); in assay [1] (setting [3]), 0.436; in assay [1] (measured here: PEO4 Z-AUC), -0.433.

As for `CC(C)(C)c1cc(C(=O)O)c(NC(=O)Nc2ccc3[nH]ncc3c2)s1`, the Z-AUC in assay [1] was -0.548 (inactive); in assay [1] (setting [3]), -0.418; in assay [1] (measured here: PEO4 Z-AUC) it was -0.766. The z-score was 0.185 in assay [2] (setting [4]), -0.00808 in assay [2] (setting [5]) and 0.16 in assay [2] (setting [6]).

Take `Cc1ccccc1C(C(=O)NC1CCCCC1)N(C(=O)Cn1ccnc1C)c1cccc(F)c1` (stereo unspecified): the Z-AUC in assay [1] was 0.113 (inactive); in assay [1] (setting [3]), 0.941; in assay [1] (measured here: PEO4 Z-AUC) it was 0.654. For the same compound, the z-score was 0.6 in assay [2] (setting [4]), 0.139 in assay [2] (setting [5]) and 0.682 in assay [2] (setting [6]).

Consider `COC1CCC(N(C(=O)C2CCC(C)CC2)c2cc(C3=CCCCC3)sc2C(=O)O)CC1` (stereo unspecified), for which the Z-AUC in assay [1] was -0.412 (inactive); in assay [1] (setting [3]), -0.941; in assay [1] (measured here: PEO4 Z-AUC), -0.935. For the same compound, the results for the z-score in assay [2] (setting [4]), in assay [2] (setting [5]) and in assay [2] (setting [6]) were 0.459, 1.37 and 0.333, respectively.

The record behind these values is PubChem BioAssay (NCATS).
